The values that follow come from PubChem BioAssay (NCATS).

Results filed as inconclusive are left out. Activity calls are given as the source filed them. Unless noted, the call rests on the fitted dose curve; in most records, active means well fitted curve in the direction sought with a large enough effect; inconclusive means small, poorly fitted or top-dose-only effect, or another doubt; inactive means no such curve, though single readings can be large; an effect the other way counts as inactive or inconclusive.

The nature of assay [1]: qHTS drug screen for cell cycle checkpoint inhibitors in PARPi-resistant BRCA-mutant ovarian cancer cell lines. (AID 1963452; calls by dose curve; further: potency means the concentration at half of the fitted maximal effect). The note with it: PEO1/OlaR viability, CellTiter-Glo luminescence, 96 h; for Z-AUC: stronger effect = lower value. An outline of the steps:
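PEO1, PEO4 and PEO1/OlaR ovarian cancer cells, 600 per well, exposed 96 h at 37C to a dilution series. Viability read by CellTiter-Glo luminescence, normalized to DMSO and empty wells; activity summarized as Z-AUC.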
In general terms: Quantitative high-throughput screening tests each substance at several concentrations.

Assay [2] is described as follows: qHTS for identification of novel therapeutic agents for treatment of microphthalmiaassociated transcription factor (MiT) renal cell carcinoma (RCC) (AID 1963991; calls by dose curve; further: potency means the concentration at half of the fitted maximal effect). The note with it: CellTiter-Glo, 48 h; for z-score: stronger effect = lower value. An outline of the steps: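 Viability of three TFE3-fusion renal carcinoma lines measured by CellTiter-Glo after 48 h treatment with each of 1912 compounds at 11 concentrations. Responses scaled between DMSO (100%) and empty wells (0%) before curve fitting.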

A short description of assay [3]: qHTS profiling for inhibitors of Plasmodium falciparum proliferation (AID 504749). Further: potency means the concentration at half of the fitted maximal effect.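 On activity, negative = inhibition: 0% = DMSO vehicle and full inhibition = artemisinin control.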 On all read-outs here: nearly all actives have a fitted effect of over 60% in size. As to conditions: P. falciparum in erythrocytes, SYBR Green DNA, 72 h; for activity, negative = inhibition: at 28.7 µM (top of the series). The procedure, abridged:
(§1)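 SYBR Green fluorescence of parasite DNA, read after lysis and overnight dark incubation, measured growth over 72 h in erythrocyte culture at 0.3% parasitemia and 2.5% hematocrit. Data normalised to DMSO and 0.29 uM artemisinin, with plate-drift correction.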

In another assay the test system is 3D7. The assay is described as above. The note with it: P. falciparum in erythrocytes, SYBR Green DNA, 72 h; series mostly up to 28.7 µM. The procedure, abridged:
as §1

The next assay concerns 7G8. The description is as above. As to conditions: P. falciparum in erythrocytes, SYBR Green DNA, 72 h; series mostly up to 28.7 µM. The procedure, abridged: as §1
Another assay deals with AA1029. The assay is described as above. As to conditions: P. falciparum in erythrocytes, SYBR Green DNA, 72 h; series mostly up to 28.7 µM. An outline of the steps:
as §1

The test system of the next assay is AS120. The description is as above. As to conditions: P. falciparum in erythrocytes, SYBR Green DNA, 72 h; series mostly up to 28.7 µM. The procedure, abridged: as §1
A further assay has as its system ATS189. The description is as above. As to conditions: P. falciparum in erythrocytes, SYBR Green DNA, 72 h; series mostly up to 28.7 µM. An outline of the steps:
as §1

Assay [4] concerns the target Nuclear receptor subfamily 1 group I member 2 (Homo sapiens) (UniProt O75469). Description: Dual reporter qHTS for antagonist of Pregnane X Receptor (hPXR) against the NCATS DSHEA and TCM libraries: Luminescence Readout (AID 1920060). Further: 0% is about no effect. The note with it: hPXR dual reporter cells, luciferase luminescence, antagonist mode; series mostly up to 40 µM. The procedure, abridged: (§2)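 Rifampicin-stimulated (2 uM final) hPXR-luciferase HepG2 cells were treated for 24 h with DSNP/TCM substances. Viability came from CellTiter-Fluor fluorescence, reporter activity from ONE-Glo luminescence.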

Assay [5] is described as follows: Dual reporter qHTS for antagonist of Pregnane X Receptor (hPXR) against the NCATS DSHEA and TCM libraries: Fluorescence Readout (AID 1920061). Further: 0% is about no effect. As to conditions: PXR dual reporter cells, antagonist mode; series mostly up to 40 µM. The procedure, abridged: as §2
[6] abbreviates: measured here: PEO1 parental Z-AUC.
Where [7] appears, read: TFE3-RCC UOK109 viability, measured here: UOK109 Z-AUC.
The mark [8] stands for this setting: TFE3-RCC viability, measured here: UOK124 Z-AUC.
Setting [9] is: TFE3-RCC viability, measured here: UOK145 Z-AUC.

Nuclear receptor subfamily 1 group I member 2 (Homo sapiens), sequence (O75469 whole entry, looked up): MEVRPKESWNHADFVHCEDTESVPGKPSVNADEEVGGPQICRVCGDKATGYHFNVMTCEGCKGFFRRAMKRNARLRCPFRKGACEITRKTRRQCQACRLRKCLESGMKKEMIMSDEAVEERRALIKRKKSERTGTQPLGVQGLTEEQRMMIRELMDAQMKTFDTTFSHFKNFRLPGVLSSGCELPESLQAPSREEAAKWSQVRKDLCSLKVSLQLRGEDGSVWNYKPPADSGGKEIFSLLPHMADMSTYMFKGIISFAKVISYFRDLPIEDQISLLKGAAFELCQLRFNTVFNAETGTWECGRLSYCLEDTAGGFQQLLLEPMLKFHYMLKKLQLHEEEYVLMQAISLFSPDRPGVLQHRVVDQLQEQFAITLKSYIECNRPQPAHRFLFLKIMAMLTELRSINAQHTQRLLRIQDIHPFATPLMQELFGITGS

As for `CC(=O)OCC(CCn1cnc2cnc(N)nc21)COC(C)=O`, the Z-AUC in assay [1] is 1.18 (inactive); in [1] (setting [6]), 1.12; in assay [1] (measured here: PEO4 Z-AUC), 1.62. Moreover, the z-score in [2] (setting [7]) is 0.583; in assay [2] (setting [8]), 0.498; in assay [2] (setting [9]) it was 1.13. For the same compound, the activity, negative = inhibition in assay [3] (parasite line A) is -2.23% (inactive); in [3] (parasite line B), 0.392% (inactive). The Potency entry in the assay with 3D7, in the assay with 7G8, with AA1029, in the assay on AS120 and with ATS189 was “inactive” in each case.

As for `N[C@@H](Cc1c[nH]c2ccc(O)cc12)C(=O)O`, the values for the Z-AUC in [1], in [1] (setting [6]) and in assay [1] (measured here: PEO4 Z-AUC) were -0.189 (inactive), -0.312 and -0.162, respectively. For the same compound, the figures for the z-score in assay [2] (setting [7]), in assay [2] (setting [8]) and in assay [2] (setting [9]) were 0.236, 0.415 and 0.556, respectively. The activity, negative = inhibition in assay [3] (parasite line A) is 15.9% (inactive); in [3] (parasite line B), 15.8% (inactive). For the same compound, the Potency result in the assay on 3D7, in the assay on 7G8, in the assay on AA1029, with AS120 and in the assay on ATS189 was “inactive” in each case.

With `O=C1c2c(O)ccc(O)c2C(=O)c2c(NCCNCCO)ccc(NCCNCCO)c21`, the Potency is 195 nM (active) in assay [1]; 1050 nM (active) in assay [2] (TFE3-RCC UOK109 viability, active = Z-AUC below -0.8 in all three lines); 3160 nM (active) in assay [3] (parasite line A); 3160 nM (active) in assay [3] (parasite line B); 2000 nM (active) with 3D7; 1260 nM (active) with 7G8. The Potency was 2510 nM (active) with AA1029, 2240 nM (active) in the assay with AS120 and 2820 nM (active) in the assay on ATS189. For the same compound, the figures for the Z-AUC in [1] (setting [6]) and in [1] (measured here: PEO4 Z-AUC) were -2.48 and -2.26, respectively. Further, the figures for the z-score in assay [2] (setting [7]), in assay [2] (setting [8]) and in [2] (setting [9]) were -2.02, -1.52 and -2.08, respectively.

As to `CC[N+](CC)(CC)CCOc1cccc(OCC[N+](CC)(CC)CC)c1OCC[N+](CC)(CC)CC`, the values for the Z-AUC in [1], in assay [1] (setting [6]) and in assay [1] (measured here: PEO4 Z-AUC) were 0.722 (inactive), 0.846 and 0.666, respectively. Also, the values for the z-score in assay [2] (setting [7]), in assay [2] (setting [8]) and in assay [2] (setting [9]) were 0.0594, 0.771 and -0.103, respectively. Moreover, the activity, negative = inhibition was -0.0275% (inactive) in [3] (parasite line A) and 10.3% (inactive) in [3] (parasite line B). Besides, the Potency entry in the assay with 3D7, in the assay on 7G8, in the assay on AA1029, with AS120 and in the assay with ATS189 was “inactive” in each case.

For the compound `CC(C)(C)C(=O)Oc1ccc(S(=O)(=O)Nc2ccccc2C(=O)NCC(=O)O)cc1`, the Z-AUC in assay [1] is 1.22 (inactive); in assay [1] (setting [6]) it was 0.948; in assay [1] (measured here: PEO4 Z-AUC) it was 1.16. Further, the z-score is 0.584 in assay [2] (setting [7]), 0.0353 in assay [2] (setting [8]) and 0.435 in assay [2] (setting [9]). For the same compound, the values for the activity, negative = inhibition in assay [3] (parasite line A) and in [3] (parasite line B) were -0.829% (inactive) and 7.95% (inactive), respectively. Moreover, the Potency result in the assay with 3D7, in the assay with 7G8, in the assay on AA1029, in the assay on AS120 and in the assay with ATS189 was “inactive” throughout.

On to `CN1CCN(C2=Nc3cc(Cl)ccc3Nc3ccccc32)CC1`, for which the figures for the Z-AUC in assay [1], in [1] (setting [6]) and in assay [1] (measured here: PEO4 Z-AUC) were 0.802 (inactive), 0.75 and 0.32, respectively.

Consider `Cn1c(=O)c2[nH]cnc2n(C)c1=O`, for which the Z-AUC in [1] is 0.347 (inactive); in assay [1] (setting [6]), 0.72; in [1] (measured here: PEO4 Z-AUC), 0.784. Further, the z-score in [2] (setting [7]) is 1.09; in [2] (setting [8]), 0.242; in assay [2] (setting [9]), 0.63. Besides, the activity, negative = inhibition in [3] (parasite line A) was 0.326% (inactive); in assay [3] (parasite line B), 0.99% (inactive). For the same compound, the Potency entry in the assay on 3D7, in the assay with 7G8, with AA1029, in the assay on AS120 and in the assay on ATS189 was “inactive” each time.

For the compound `Cn1c(=O)c2c(ncn2C)n(C)c1=O`, the call in assay [4] and in assay [5] was inactive. Moreover, the values for the Z-AUC in assay [1], in assay [1] (setting [6]) and in assay [1] (measured here: PEO4 Z-AUC) were 1.16 (inactive), 1.03 and 1.21, respectively. For the same compound, the figures for the z-score in assay [2] (setting [7]), in [2] (setting [8]) and in assay [2] (setting [9]) were 0.696, 0.536 and 0.729, respectively. Also, the activity, negative = inhibition is 6.06% (inactive) in [3] (parasite line A) and 8.5% (inactive) in [3] (parasite line B). Also, the Potency result in the assay with 3D7, in the assay with AA1029, in the assay with AS120 and with ATS189 was “inactive” throughout.
